Results reported in the supplement of paper PMC6555819.

Tests used:
Test in all cases: PBM binding z-score (relative to random genomic background probes); higher = stronger binding; sequences stand for … in GC…GCGATTGACAGCGTAGAATGAAGG
[1] = tested on: PPARg:RXRa DBDmut IVT, anti-RXR (DBD mutation: RXRa K156A/R161A, NR concentration 270 nM, RXRa partner concentration 90 nM)
Summary of the method: (§1)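 Binding z-scores were set against random background probes. The data came from custom Agilent 4×180K protein-binding microarrays carrying double-stranded probes with 34-nt variable regions, incubated 1 h with ligand-free nuclear receptor dimers. Partner-specific antibodies detected binding, and scanned fluorescence was regression-normalized.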

[2] = tested on: PPARg:RXRa IVT, anti-PPARg (NR concentration 270 nM, RXRa partner concentration 90 nM)
Summary of the method: as §1

[3] = tested on: PPARg DBDmut:RXRa IVT, anti-PPARg (DBD mutation: PPARg1 K132A/R137A, NR concentration 270 nM, RXRa partner concentration 90 nM)
Summary of the method: as §1

[4] = tested on: PPARg DBDmut IVT, anti-PPARg (DBD mutation: PPARg1 K132A/R137A, NR concentration 270 nM)
Summary of the method: as §1

[5] = tested on: PPARg homodimer (NR concentration 180 nM)
Summary of the method: as §1

[6] = tested on: PXR:RXRa (NR concentration 270 nM, RXRa partner concentration 90 nM)
Summary of the method: as §1

[7] = tested on: PXR homodimer (NR concentration 270 nM)
Summary of the method: as §1

[8] = tested on: RARa:RXR (NR concentration 270 nM, RXRa partner concentration 90 nM)
Summary of the method: as §1

[9] = tested on: RARa homodimer (NR concentration 270 nM)
Summary of the method: as §1

[10] = tested on: RARb:RXRa (NR concentration 270 nM, RXRa partner concentration 90 nM)
Summary of the method: as §1

[11] = tested on: RARb homodimer (NR concentration 270 nM)
Summary of the method: as §1

[12] = tested on: RARg:RXRa (NR concentration 270 nM, RXRa partner concentration 90 nM)
Summary of the method: as §1

[13] = tested on: RARg homodimer (NR concentration 270 nM)
Summary of the method: as §1

[14] = tested on: RXRa DBDmut IVT, anti-RXR (DBD mutation: RXRa K156A/R161A, NR concentration 90 nM)
Summary of the method: as §1

[15] = tested on: RXRa homodimer (NR concentration 180 nM)
Summary of the method: as §1

[16] = tested on: THRa:RXRa (NR concentration 90 nM, RXRa partner concentration 90 nM)
Summary of the method: as §1

[17] = tested on: THRa homodimer (NR concentration 90 nM)
Summary of the method: as §1

[18] = tested on: VDR homodimer (NR concentration 270 nM)
Summary of the method: as §1

Sequence: ATATGTAGGATACATCCGGGTCATTCAGGCTATG
- PBM binding z-score [1]: 3.21
- PBM binding z-score [2]: 3.86
- PBM binding z-score [3]: 1.63
- PBM binding z-score [4]: 1.37
- PBM binding z-score [5]: 1.25
- PBM binding z-score [6]: 2.39
- PBM binding z-score [7]: 1.38
- PBM binding z-score [8]: 2.42
- PBM binding z-score [9]: 0.161
- PBM binding z-score [10]: 1.2
- PBM binding z-score [11]: 2.18
- PBM binding z-score [12]: 1.58
- PBM binding z-score [13]: 1.43
- PBM binding z-score [14]: 0.223
- PBM binding z-score [15]: 1.95
- PBM binding z-score [16]: 2.99
- PBM binding z-score [17]: 1.95
- PBM binding z-score [18]: 2.23

Sequence: AGGATGAGGTTAAGATCAGGGAAACAGAATACAT
- PBM binding z-score [1]: -0.114
- PBM binding z-score [2]: 0.973
- PBM binding z-score [3]: 0.72
- PBM binding z-score [4]: 0.516
- PBM binding z-score [5]: 1.27
- PBM binding z-score [6]: 1.56
- PBM binding z-score [7]: 1.2
- PBM binding z-score [8]: 1.9
- PBM binding z-score [9]: 1.63
- PBM binding z-score [10]: 2.1
- PBM binding z-score [11]: 1.48
- PBM binding z-score [12]: 2.1
- PBM binding z-score [13]: 1.71
- PBM binding z-score [14]: 0.731
- PBM binding z-score [15]: 2.55
- PBM binding z-score [16]: 2.66
- PBM binding z-score [17]: 1.15
- PBM binding z-score [18]: 1.08

Sequence: TAGCCTAGGTCATCGGGCCAGTATAGTACGCATC
- PBM binding z-score [1]: 1.44
- PBM binding z-score [2]: 3.19
- PBM binding z-score [3]: 0.181
- PBM binding z-score [4]: -0.303
- PBM binding z-score [5]: 1.03
- PBM binding z-score [6]: 1.81
- PBM binding z-score [7]: -0.265
- PBM binding z-score [8]: 2.58
- PBM binding z-score [9]: -0.0244
- PBM binding z-score [10]: 3.9
- PBM binding z-score [11]: 3.22
- PBM binding z-score [12]: 4.32
- PBM binding z-score [13]: 4.38
- PBM binding z-score [14]: 0.957
- PBM binding z-score [15]: 3.29
- PBM binding z-score [16]: 2.96
- PBM binding z-score [17]: 1.16
- PBM binding z-score [18]: 0.811

Sequence: GCTTGTAGGTCAAGGTTAAGAAAGACTAAGCTAA
- PBM binding z-score [1]: 7.82
- PBM binding z-score [2]: 8
- PBM binding z-score [3]: 2.05
- PBM binding z-score [4]: 1.01
- PBM binding z-score [5]: 1.99
- PBM binding z-score [6]: 2.52
- PBM binding z-score [7]: 0.226
- PBM binding z-score [8]: 3.43
- PBM binding z-score [9]: 1.18
- PBM binding z-score [10]: 4.32
- PBM binding z-score [11]: 3.22
- PBM binding z-score [12]: 4.98
- PBM binding z-score [13]: 5.18
- PBM binding z-score [14]: 1.26
- PBM binding z-score [15]: 4.8
- PBM binding z-score [16]: 2.91
- PBM binding z-score [17]: 0.735
- PBM binding z-score [18]: 0.622

Sequence: AGAATGAGGTTAAGAACAGGGAAACAGAATACAT
- PBM binding z-score [1]: 2.35
- PBM binding z-score [2]: 2.23
- PBM binding z-score [3]: 1.48
- PBM binding z-score [4]: 0.955
- PBM binding z-score [5]: 0.811
- PBM binding z-score [6]: 1.13
- PBM binding z-score [7]: 0.635
- PBM binding z-score [8]: 1.61
- PBM binding z-score [9]: 0.514
- PBM binding z-score [10]: 1.87
- PBM binding z-score [11]: 1.14
- PBM binding z-score [12]: 1.96
- PBM binding z-score [13]: 1.4
- PBM binding z-score [14]: 0.678
- PBM binding z-score [15]: 2.42
- PBM binding z-score [16]: 2.25
- PBM binding z-score [17]: 0.727
- PBM binding z-score [18]: 0.533

Sequence: TCAATTAGTTGATTAGGGCAACCGAAACAGCGGA
- PBM binding z-score [1]: 2.01
- PBM binding z-score [2]: 1.32
- PBM binding z-score [3]: 0.608
- PBM binding z-score [4]: 0.646
- PBM binding z-score [5]: -0.173
- PBM binding z-score [6]: 0.326
- PBM binding z-score [7]: 0.219
- PBM binding z-score [8]: 0.567
- PBM binding z-score [9]: 0.493
- PBM binding z-score [10]: 0.665
- PBM binding z-score [11]: 0.454
- PBM binding z-score [12]: 0.298
- PBM binding z-score [13]: 0.178
- PBM binding z-score [14]: 0.983
- PBM binding z-score [15]: 0.591
- PBM binding z-score [16]: 0.541
- PBM binding z-score [17]: 0.0743
- PBM binding z-score [18]: 0.229

Sequence: CCGACTGGTGCAGAAAGGTTACCATACCATCCGG
- PBM binding z-score [1]: -0.779
- PBM binding z-score [2]: -0.294
- PBM binding z-score [3]: -0.872
- PBM binding z-score [4]: -1.11
- PBM binding z-score [5]: 1.03
- PBM binding z-score [6]: 1
- PBM binding z-score [7]: 0.0978
- PBM binding z-score [8]: 1.65
- PBM binding z-score [9]: -0.557
- PBM binding z-score [10]: 1.43
- PBM binding z-score [11]: 1.73
- PBM binding z-score [12]: 1.16
- PBM binding z-score [13]: 0.812
- PBM binding z-score [14]: -0.6
- PBM binding z-score [15]: 1.61
- PBM binding z-score [16]: 0.935
- PBM binding z-score [17]: -0.35
- PBM binding z-score [18]: -0.229

Sequence: CCTGACGGGTCACTCCAGGTTATAGCATCGGAGT
- PBM binding z-score [1]: 1.01
- PBM binding z-score [2]: 2.14
- PBM binding z-score [3]: -0.43
- PBM binding z-score [4]: -0.483
- PBM binding z-score [5]: 1.81
- PBM binding z-score [6]: 4.64
- PBM binding z-score [7]: 0.176
- PBM binding z-score [8]: 3.34
- PBM binding z-score [9]: -0.12
- PBM binding z-score [10]: 3.31
- PBM binding z-score [11]: 2.89
- PBM binding z-score [12]: 3.82
- PBM binding z-score [13]: 3.7
- PBM binding z-score [14]: 1.04
- PBM binding z-score [15]: 3.59
- PBM binding z-score [16]: 5.04
- PBM binding z-score [17]: 0.311
- PBM binding z-score [18]: 1.27
